In PubChem BioAssay (NCI):
About 79,000 compounds went through this panel and 15% of them were active in at least one assay; those are over-represented in the sample as a whole. Values without a mark were called inactive. Active and inactive are the calls of the source. Rule as the data show it: active = growth inhibition above about 70%; inactive = the rest.

Test: NCI Yeast Anticancer Drug Screen. Data for the rad52 strain (AID 147);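 also: 0% = growth of vehicle-treated control cultures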
Details: S. cerevisiae rad52 mutant growth inhibition, stronger effect = higher value
Protocol: Growth inhibition of yeast strains with defined genetic alterations is measured as a screen for potential anti-cancer activity. Selected strains with alterations in DNA damage repair or cell cycle control were exposed to compounds and growth inhibition was measured relative to vehicle treated controls. The strain used in this assay is rad52

Structure (SMILES) | growth inhibition (at 1.2 µM) | growth inhibition (at 3.7 µM) | growth inhibition (at 11.0 µM) | growth inhibition (at 33.0 µM) | growth inhibition (at 100.0 µM)
COc1cc(CNc2ccc(C(C)C)cc2)cc(OC)c1OC | 21% | 3% | -17% | 13% | 78% (active)
CC[C@@]1(OC(=O)CCC(=O)O)C(=O)OCc2c1cc1n(c2=O)Cc2cc3ccccc3nc2-1 | 78% (active) | 87% (active) | 92% (active) | 95% (active) | 94% (active)
BrCc1ccccc1C(c1ccccc1)c1ccccc1 | 9% | 79% (active) | 96% (active) | 96% (active) | 94% (active)
CCN(CC)CCNC(=O)c1nn(-c2ccc(Cl)cc2)c2c1CCc1cc(OC)ccc1-2 | -16% | 13% | 26% | 40% | 94% (active)
O=C(Nc1cccc(C(F)(F)F)c1)Oc1ccc(Cl)cc1C(=O)c1ccccc1 | 15% | 17% | 80% (active) | 69% | 98% (active)
CC(=O)N1C(=O)/C(=C\C(=O)c2ccc(Cl)cc2)c2ccccc21 | 8% | 34% | 59% | 93% (active) | 94% (active)
O=C1c2ccccc2CCC1(Br)Br | 11% | 27% | 81% (active) | 99% (active) | 99% (active)
COc1ccc2oc(-c3ccc(Cl)cc3)c(N3CCN(C)CC3)c2c1 | -1% | 0% | 91% (active) | 98% (active) | 99% (active)
